# Measured values from PubChem BioAssay (Tox21).
# Unmarked numbers belong to inactive results. Results filed as inconclusive are left out. Entries that show only a call come without a potency. Active and inactive are the calls of the source. Unless noted, calls come from the whole dose curve; as a rule, active = well fitted curve in the direction sought with a large enough effect in the repeat runs; inconclusive = weak or mixed curves; inactive = no such curve, though single readings can be large; an effect the other way counts as inactive or inconclusive.
# Legend:
# [1] = qHTS assay for small molecules that induce genotoxicity in human embryonic kidney cells expressing luciferase-tagged ATAD5 (AID 651632); note: nearly all actives have a fitted effect of over 15% in size
# Outline: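 Quantitative HTS in HEK293T expressing luciferase-tagged ATAD5, whose levels rise upon DNA damage. Exposure ran 16 hr at 37C and 5% CO2, with luminescence read 30 min after Amplite addition at room temperature.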
# [2] = qHTS assay for small molecule agonists of the p53 signaling pathway - cell viability (AID 651633; calls by dose curve; note: nearly all actives have a fitted effect of over 30% in size; note: potency is the fitted concentration of half-maximal effect)
# Outline: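 Viability counter-read: CellTiter-Glo luminescence (30 min, room temperature) in the same p53RE-bla plates. These plates had been exposed to compounds for 16 h at 37 C.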
# [3] = qHTS assay for small molecule disruptors of the mitochondrial membrane potential - cell viability (AID 720634; calls by dose curve; note: nearly all actives have a fitted effect of over 20% in size; note: potency is the fitted concentration of half-maximal effect)
# Outline: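 ATP-based luminescent viability readout (CellTiter-Glo, 30 min, room temperature) in HepG2 cells multiplexed with the m-MPI membrane potential dye; compound exposure lasted 1 hr at 37 C.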
# [4] = qHTS assay to test for compound auto fluorescence at 590 nm (red) in HepG2 cells (AID 720674)
# Outline: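 We screened compounds on adherent HepG2 cells, incubating them for an hour at 37 C in 5% CO2 before reading emission at 590 nm under 540 nm excitation; values reflect equivalence to Rose Bengal sodium fluorescence.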
# [5] = qHTS assay to test for compound auto fluorescence at 535 nm (green) in HepG2 cells (AID 720675)
# [6] = qHTS assay to test for compound auto fluorescence at 460 nm (blue) in HEK293 cells (AID 720678)
# Outline: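 Blue-channel (Ex/Em 405/460 nm) intensity measured in HEK293 cultures after overnight compound exposure at 37C; signal expressed relative to triamterene. Cells plated 2,000 per well in 10% dialyzed FBS medium and allowed 4-5 hr to attach.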
# [7] = qHTS assay to test for compound auto fluorescence at 590 nm (red) in HEK293 cells (AID 720679)
# Outline: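 Red-channel autofluorescence (Ex/Em 540/590 nm; Rose Bengal sodium reference) was measured after overnight 37C, 5% CO2 exposure of attached HEK293 cells, 2,000 per well in medium with 10% dialyzed FBS.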
# [8] = qHTS assay for small molecules that induce genotoxicity in human embryonic kidney cells expressing luciferase-tagged ATAD5 - cell viability (AID 651634; calls by dose curve; note: nearly all actives have a fitted effect of over 25% in size; note: potency is the fitted concentration of half-maximal effect)
# Outline: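 After 15.5 hr incubation with compound at 37C, 5% CO2, HEK293T ATAD5-luciferase cells received CellTiter-Fluor reagent; fluorescence intensity was quantified following 30 min at 37C.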
# [9] = qHTS assay for small molecule disruptors of the mitochondrial membrane potential (AID 720635); note: potency is the fitted concentration of half-maximal effect
# Outline: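 Mitochondrial membrane potential tracked with Mito-MPS dye, red aggregates (ex 540/em 590 nm) against green monomers (ex 490/em 535 nm). Compound treatment 1 hr at 37C, dye 30 min in HepG2.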
Compound,Potency [1],Potency [2],Potency [3],outcome [4],outcome [5],Potency [6],outcome [7],Potency [8],"fluorescence, relative to Rose Bengal [4]","fluorescence, % of fluorescein control [5]","fluorescence, % of triamterene [6]","fluorescence, % of fluorescent control [7]",Potency [9]
C=C(C)C(=O)OCCOc1ccccc1,inactive,inactive,inactive,inactive,inactive,inactive,inactive,,,,,,
OCCC1CCCCN1 (stereo not drawn),inactive,inactive,inactive,inactive,inactive,inactive,inactive,inactive,,,,,
CCCCOc1ccc(CC(=O)NO)cc1,inactive,inactive,inactive,,,,,9.02 µM (active),0.376% [at 18.6 µM],0.007% [at 18.6 µM],-0.0396% [at 18.6 µM],,
CC(=O)O[C@@H]1C(=O)O[C@@H]2[C@H]1OC(=O)[C@@H]2OC(C)=O,inactive,inactive,inactive,,inactive,inactive,inactive,inactive,,,,,
CC(C(=O)O)c1ccc(-c2ccccc2)c(F)c1 (stereo not drawn),inactive,inactive,inactive,inactive,inactive,inactive,inactive,inactive,,,,,
C=C(C)C(=O)OCCN(C)C,inactive,inactive,,,inactive,,inactive,inactive,,,,,
CN1CCN(C2=Nc3cc(Cl)ccc3Nc3ccccc32)CC1,inactive,inactive,inactive,inactive,inactive,inactive,inactive,,,,,,
COC(=O)CSc1cc(N=c2sc(=O)n3n2CCCC3)c(F)cc1Cl,inactive,inactive,inactive,inactive,inactive,inactive,inactive,inactive,,,,,
CN1CCC(OC(c2ccccc2)c2ccccc2)CC1,inactive,inactive,inactive,,,,,inactive,-0.513% [at 18.6 µM],-0.0945% [at 18.6 µM],-0.105% [at 18.6 µM],0.0005% [at 18.6 µM],
O=C(O)C(c1ccc(Cl)cc1)c1ccc(Cl)cc1,inactive,inactive,inactive,inactive,inactive,inactive,inactive,inactive,,,,,
CN(c1nccc(=O)[nH]1)C1CCN(c2nc3ccccc3n2Cc2ccc(F)cc2)CC1,inactive,inactive,inactive,,inactive,inactive,inactive,inactive,,,,,
CCOc1ccc(NC(=O)CC(C)=O)cc1,inactive,inactive,inactive,inactive,inactive,,inactive,,,,,,inactive
CC(O)C1CCCCC1 (stereo not drawn),inactive,inactive,inactive,inactive,inactive,,inactive,,,,,,inactive
CCOC(=O)C1=NN(c2ccccc2)C(=O)C1,inactive,inactive,inactive,,inactive,,inactive,inactive,,,,,
Cn1sccc1=O,inactive,inactive,inactive,inactive,inactive,inactive,inactive,,,,,,61.1 µM (active)
CCCCc1cc2ccccc2c(OCCN(C)C)n1,inactive,inactive,inactive,,,,,,0.0286% [at 18.6 µM],0.0129% [at 18.6 µM],0.0451% [at 18.6 µM],-0.0036% [at 18.6 µM],
CCCCCC/C=C/C=O,inactive,inactive,inactive,inactive,inactive,inactive,,inactive,,,,,
C=CC(=O)OCCOC(=O)CCC(=O)O,inactive,inactive,inactive,inactive,inactive,,,inactive,,,,,
CN1CCC(=C2c3ccccc3CCc3sccc32)CC1,inactive,inactive,inactive,inactive,inactive,inactive,inactive,inactive,,,,,
CCCCC(CC)(CO)CO,inactive,inactive,inactive,inactive,inactive,inactive,inactive,inactive,,,,,

Compound,Potency [1],Potency [2],Potency [3],outcome [4],outcome [5],Potency [6],outcome [7],Potency [8],"fluorescence, relative to Rose Bengal [4]","fluorescence, % of fluorescein control [5]","fluorescence, % of triamterene [6]","fluorescence, % of fluorescent control [7]",Potency [9]
O=S1(=O)c2cccc3cccc(c23)N1CCCN1CCN(c2ccc(F)cc2)CC1,inactive,,inactive,inactive,inactive,inactive,inactive,inactive,,,,,
NC(N)=NN=C(/C=C/c1ccc([N+](=O)[O-])o1)/C=C/c1ccc([N+](=O)[O-])o1,,2.37 µM (active),18.8 µM (active),inactive,inactive,inactive,inactive,10.6 µM (active),,,,,2.66 µM (active)
C=CC(=O)OCC(C)OCC(C)OCC(C)OC(=O)C=C (stereo not drawn),,24.3 µM (active),inactive,inactive,inactive,inactive,inactive,,,,,,
O=C(O)Cn1c(C(=O)Nc2nc(-c3ccccc3Cl)cs2)cc2ccccc21,inactive,,inactive,inactive,inactive,inactive,inactive,inactive,,,,,26.6 µM (active)
NCCCN(CCO)CCO,inactive,,inactive,inactive,inactive,inactive,inactive,inactive,,,,,
Cc1cc(O)ccc1N,inactive,,,inactive,inactive,inactive,inactive,,,,,,
CC(C)(C)c1cc(CO)cc(C(C)(C)C)c1O,inactive,,inactive,,inactive,inactive,inactive,inactive,,,,,49.5 µM (active)
CCCCCOC(=O)c1ccc(O)cc1,,inactive,,,inactive,inactive,inactive,,,,,,6.94 µM (active)
CN(C)CC/C=C1\c2ccccc2COc2ccccc21,,,inactive,inactive,inactive,,inactive,inactive,,,,,
S=C(S)NCCNC(=S)S,inactive,,inactive,inactive,inactive,,,inactive,,,,,
CCN(CC)CCOc1ccc2c(c1)C(=O)c1cc(OCCN(CC)CC)ccc1-2,inactive,,inactive,inactive,inactive,inactive,inactive,inactive,,,,,inactive
c1ccc(-c2nc[nH]c2-c2ccccc2)cc1,inactive,inactive,inactive,inactive,inactive,inactive,inactive,,,,,,
CCCCCCCCC(CO)CCCCCC (stereo not drawn),inactive,,inactive,inactive,inactive,inactive,inactive,,,,,,
CC(Cc1cccc(C(F)(F)F)c1)NCCOC(=O)c1ccccc1 (stereo not drawn),inactive,,inactive,inactive,inactive,inactive,inactive,,,,,,
CNCC[C@@H](Oc1ccccc1C)c1ccccc1,inactive,inactive,inactive,inactive,inactive,,inactive,,,,,,
CC(C)(C)c1cc(O)c(C(C)(C)C)cc1O,inactive,,inactive,inactive,inactive,,inactive,inactive,,,,,6.11 µM (active)
CCN(CC)CCNC(C(=O)OCCC(C)C)c1ccccc1 (stereo not drawn),inactive,,inactive,inactive,inactive,inactive,inactive,inactive,,,,,
Cn1c(NCCN(CCO)CCCc2ccc([N+](=O)[O-])cc2)cc(=O)n(C)c1=O,inactive,,inactive,inactive,inactive,inactive,inactive,,,,,,
Cc1cc(C)c(S(=O)(=O)O)cc1N=Nc1cc(S(=O)(=O)O)c2ccccc2c1O,inactive,inactive,inactive,inactive,inactive,inactive,inactive,,,,,,
ClC(Cl)(Cl)c1ccc(C(Cl)(Cl)Cl)cc1,inactive,,inactive,inactive,inactive,inactive,inactive,,,,,,13.5 µM (active)

Compound,Potency [1],Potency [2],Potency [3],outcome [4],outcome [5],Potency [6],outcome [7],Potency [8],"fluorescence, relative to Rose Bengal [4]","fluorescence, % of fluorescein control [5]","fluorescence, % of triamterene [6]","fluorescence, % of fluorescent control [7]",Potency [9]
O=S1(=O)N=C(O)c2ccccc21,,,inactive,inactive,inactive,inactive,inactive,inactive,,,,,inactive
CCN(CC)C(C)CN1c2ccccc2Sc2ccccc21 (stereo not drawn),inactive,,inactive,,,,,inactive,0.373% [at 18.6 µM],0.0339% [at 18.6 µM],,-0.0946% [at 18.6 µM],inactive
Cc1ccccc1N=Nc1ccc(N=Nc2c(O)ccc3ccccc23)c(C)c1,inactive,,inactive,inactive,inactive,inactive,inactive,inactive,,,,,inactive
Cc1nc2ccccc2n1Cc1ccc(Cl)cc1,inactive,,,inactive,inactive,inactive,inactive,,,,,,
CCOC(=O)C1=C(C)NC(C)=C(C(=O)OC)C1c1cccc([N+](=O)[O-])c1 (stereo not drawn),inactive,inactive,,,inactive,inactive,inactive,,,,,,26.6 µM (active)
N[C@H]1C(O)O[C@H](CO)[C@H](O)[C@@H]1O (stereo partly drawn),inactive,,inactive,,inactive,inactive,inactive,inactive,,,,,
O=C(Cl)c1ccc([N+](=O)[O-])cc1,inactive,,inactive,inactive,inactive,inactive,inactive,inactive,,,,,inactive
CN1CCC[C@@H]1c1cccnc1,inactive,,inactive,inactive,inactive,inactive,inactive,inactive,,,,,inactive
COc1cc(C(C)(C)C)c(O)c(C(C)(C)C)c1,inactive,,inactive,inactive,inactive,,,inactive,,,,,27.3 µM (active)
COCCCCCCCCOCCC[Si](C)(O[Si](C)(C)C)O[Si](C)(C)C,inactive,inactive,,inactive,inactive,inactive,inactive,,,,,,4.86 µM (active)
O=C(Nc1ccccc1)OCC(CN1CCCCC1)OC(=O)Nc1ccccc1 (stereo not drawn),inactive,,,,,,,inactive,,0.0386% [at 18.6 µM],0.0079% [at 18.6 µM],,
CCCCCOC(=O)COc1cc(N2C(=O)C3=C(CCCC3)C2=O)c(F)cc1Cl,inactive,,inactive,inactive,inactive,,,inactive,,,,,
CC1(C)CCC(C)(C)c2cc(NC(=O)c3ccc(C(=O)O)cc3)ccc21,inactive,,inactive,inactive,inactive,inactive,inactive,,,,,,24.8 µM (active)
OC(CCN1CCCCC1)(c1ccccc1)C1CCCCC1 (stereo not drawn),inactive,,inactive,inactive,inactive,,,inactive,,,,,
c1ccc(OCc2ccc(CCCN3CCOCC3)cc2)cc1,inactive,,inactive,inactive,inactive,inactive,inactive,inactive,,,,,
O=[N+]([O-])c1cccc(Cl)c1Cl,inactive,,inactive,inactive,inactive,inactive,inactive,,,,,,inactive
COc1ccc([C@@H]2Sc3ccccc3N(CCN(C)C)C(=O)[C@@H]2OC(C)=O)cc1,inactive,,inactive,,inactive,inactive,inactive,inactive,,,,,inactive
Cc1ccc(O)c([C@H](CCN(C(C)C)C(C)C)c2ccccc2)c1,inactive,inactive,inactive,inactive,inactive,inactive,inactive,,,,,,
CC(C)(C)c1cc(CCC(=O)OCC(COC(=O)CCc2cc(C(C)(C)C)c(O)c(C(C)(C)C)c2)(COC(=O)CCc2cc(C(C)(C)C)c(O)c(C(C)(C)C)c2)COC(=O)CCc2cc(C(C)(C)C)c(O)c(C(C)(C)C)c2)cc(C(C)(C)C)c1O,inactive,inactive,inactive,inactive,inactive,inactive,inactive,,,,,,
